# Measured values from PubChem BioAssay AID493248 (Broad Institute, 2011).
# Screen size: about 2,300 compounds; about 1,400 (61%) were called active. Roughly 7% stayed inconclusive and do not appear here. How the calls were made is not given here. So high a share suggests a set chosen from earlier hits. Not all results are given here. Results with a measured potency or affinity are listed apart.
# Molecular target: FAD-linked sulfhydryl oxidase ALR (Homo sapiens) (UniProt P55789)
# Experiment: inhibitors of human ALR sulfhydryl oxidase, dose response, biochemical, H2O2 detection, luminescence, cherry-pick (AID 493248)
# Conditions: purified ALR, DTT oxidation, H2O2 HRP-luminol luminescence; at 10 µM (top of the series)
# Sequence of FAD-linked sulfhydryl oxidase ALR (Homo sapiens) (P55789 whole entry, looked up): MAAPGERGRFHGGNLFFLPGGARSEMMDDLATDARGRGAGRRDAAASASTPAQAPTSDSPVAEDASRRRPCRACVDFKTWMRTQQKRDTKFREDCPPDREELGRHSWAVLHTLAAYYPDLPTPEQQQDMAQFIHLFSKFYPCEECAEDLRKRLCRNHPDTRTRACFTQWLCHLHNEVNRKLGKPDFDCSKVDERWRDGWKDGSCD
row,SMILES,"activity change, negative = inhibition [%]"
1,CN(C)c1ccc(/C=N/Nc2cccc(C(=O)O)c2)cc1,-23.9
2,O=C(/C(=N/N=C/c1ccc(O)c(O)c1O)c1ccccc1)c1ccccc1,-31.1
3,CCC(C)(C)n1nnnc1CN1CCc2ccccc21,23.2
4,CC1CCN(CC(=O)N2c3ccccc3CCc3ccccc32)CC1,2.93
5,CN(C)c1ccc(NC(=O)CC2NCCNC2=O)cc1 (configuration not stated),-99.5
6,COc1ccc(NC(=O)CC2Nc3cccc4cccc(c34)NC2=O)cc1 (configuration not stated),-74.6
7,CC(C)Cn1c(N)c(C=O)c(=O)n(C)c1=O,-3.74
8,CN(Cc1ccco1)C(=O)C(Cc1ccccc1)NS(=O)(=O)c1ccc2c(c1)CCC(=O)N2 (configuration not stated),-12
9,N=C1/C(=C\c2ccc(Br)o2)C(=O)N=C2SC(CC(=O)N3CCCCC3)=NN12,-18.4
10,CSc1ccc(/C=C2\C(=N)N3N=C(CC(=O)N4CCCCC4)SC3=NC2=O)cc1,-54.4
11,CCc1ccc(CCC(=O)Nc2ccc(Cl)cc2)o1,-22.5
12,CC(C)C(=O)NN(C(=O)C(C)C)c1nc2ccccc2s1,-76
13,Cn1c(-c2sccc2OCc2ccccc2)n[nH]c1=S,-40.7
14,Cc1nc(-c2ccccc2)sc1-c1n[nH]c(=S)n1C,-47.5
15,COc1cc(CNc2cc(C)ccc2C)cc(OC)c1OC,-55.5
16,Cc1ccc2cc3cc(C(=O)NCCCN4CCCC4=O)oc3nc2c1,-55.2
17,Cc1nc(C)c(-c2csc(Nc3cccnc3)n2)s1,-15.7
18,Cc1nc(C)c(-c2csc(Nc3ccc(O)cc3C)n2)s1,-3.91
19,COc1cc(N)c(Cc2nccc3cc(OC)c(OC)cc23)cc1OC,5.91
20,COc1cc(Sc2ccc(C)cc2)c(OC)cc1N,-74.8
21,Cc1cccc(/C=N/Nc2nncc3ccccc23)c1,-4.32

row,SMILES,"activity change, negative = inhibition [%]"
1,CC(/C=N/n1c(-c2ccc(C)cc2)n[nH]c1=S)=C\c1ccco1,-40.8
2,CN1C(=O)CC(NNC(=O)c2ccc(Cl)cc2)C1=O (configuration not stated),-47.1
3,O=C(N/N=C1/CCSC1)c1cc(Br)ccc1O,-17.6
4,O=c1[nH]nc(CNc2ccc(O)cc2)c2ccccc12,-103
5,COc1ccc(Nc2ccccc2N)cc1,221
6,COc1ccc(NCCc2ccccn2)cc1,86.3
7,S=c1[nH]cc(-c2ccccc2)n1-c1ccccc1Cl,-24.1
8,C/C(=N\NC(=O)c1ccccc1O)C1C(=O)c2ccccc2C1=O,-23.9
9,Nc1ccccc1C(=O)NNc1c2ccccc2nc2ccccc12,-69.6
10,CC(=O)Nc1ccc(NCN2C(=O)C3C4CCC(C4)C3C2=O)cc1 (configuration not stated),-86.6
11,CCc1cc2c3c(c1)C(C)CC(C)(C)N3C(=O)/C2=C1\SC(=O)NC1=O (configuration not stated),-7.31
12,C/C(=N\Nc1ccccn1)c1cccs1,-11.5
13,COc1ccc2c(c1)N(C)/C(=C/c1cccc[n+]1C)S2,-53.1
14,CCC(=O)Nc1cccc(-c2cnc3ccccc3n2)c1,3.89
15,CN1CCN(c2ccc(NC(=O)c3ccc(Cl)cc3)cn2)CC1,-19.7
16,COc1cc(OC)cc(C(=O)N2CCC(N3CCN(c4ccccc4)CC3)CC2)c1,-61.4
17,CC(=O)NN1C(=O)/C(=C\c2ccc(O)cc2)SC1=S,-79.9
18,O=C(C1CC1)N1CCN=C1SCc1ccc(Cl)cc1,-64.3
19,O=C1c2ccccc2CSc2c(O)cccc21,-28.4
20,CC(=O)Nc1ccc(S(=O)(=O)NNc2ccc([N+](=O)[O-])cc2)cc1,-103
21,O=C(C1CC1)N1CCN=C1SCc1ccc(F)cc1,-51.5

row,SMILES,"activity change, negative = inhibition [%]"
1,CN(C)/C=N/c1sc2c(c1C#N)CCC2,25.9
2,COC(=O)c1ccc(NC(=O)c2ccc(C)cc2)o1,-4.94
3,CN(C)c1ccc(/C=N/NC(=O)c2cccc(N3CCCC3=O)c2)cc1,-16.6
4,CC(=O)Nc1cccc(N2CCCC2=O)c1,-18.2
5,CCc1c(C)sc(NC(=O)c2cc(C)no2)c1C#N,-63.3
6,COC(=O)c1ccc2[nH]c3c(c2c1)CC(C)CC3 (configuration not stated),-6.7
7,Cc1nc2ccc(S(=O)(=O)N(C)CC(=O)NCc3ccc(N(C)C)cc3)cc2s1,-41.2
8,CCN1C(=O)c2ccc(C(=O)Nc3ccc(O)cc3C)cc2C1=O,-50.1
9,CCN(Cc1nc2ccccc2n1C)c1ccccc1,-11.5
10,CCn1c(-c2ccc(N)cc2)nc2ccccc21,-17.3
11,CCn1c(CN(C)c2ccccc2)nc2ccccc21,-7.07
12,CN(Cc1nc2ccccc2n1C)c1ccccc1,-32.4
13,O=C(Nc1ccc(O)cc1)c1cc2n(n1)C(C(F)(F)F)CC(c1ccco1)N2 (configuration not stated),-82.6
14,c1ccc2c(-c3csc(-c4ccncc4)n3)c[nH]c2c1,-10.2
15,CCCCCCC(=O)N/N=C/c1ccco1,-28.6
16,COc1cc(C=NNC(=O)c2ccc(NS(=O)(=O)c3cccs3)cc2)cc(Br)c1O,165
17,COc1nc(-c2ccccc2Cl)ccc1C#N,-32.6
18,Cc1ccc2cn[nH]c2c1N,-36.2
19,O=S(=O)(Nc1ccccc1O)c1ccc(Cl)nc1,-36.8
20,COc1ccc(N2C(=O)CC(NNc3ncc(Cl)cc3Cl)C2=O)cc1 (configuration not stated),-50.3
